Rows were chosen to be rich in hits. Some 1.4% of all compounds tested hit in one or more screens of this group.
PriA SSB inh – K. pneumoniae PriA-SSBct interaction inhibition. 0.6% of 430,000 active. AlphaScreen SSBct-PriA binding, biotinylated peptide. inhibition, % at 33 µM. AID 1272365; in the data active = inhibition mostly above about 37%, no sharp cut-off; inactive = mostly below about 20%;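 note: plate controls were negative control peptide for no effect and reference peptide for full effect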
PrP UTR inh – suppresses PrP 5' UTR mRNA reporter expression; 0.35% of 340,000 active; cell-based PrP 5' UTR mRNA reporter, plate reader; inhibition, % (concentration not given with the values); in the data active = inhibition above about 52%; note: 0 = median of the neutral control wells
PrPC surface inh – reduces human prion protein on the cell surface; cell surface PrPC, TR-FRET read-out; inhibition, % at 13.8 µM; 0.43% of 370,000 active; AID 720596; in the data active = inhibition above about 24%; note: 0% = median of the test wells and 100% = reference compound wells
FadD28 FP inh – blocks FadD28 binding to the bisubstrate probe; AID 588549; fluorescence polarization; inhibition, % at 12.5 µM; 0.22% of 360,000 active; in the data active = inhibition above about 8.5%, passing the limit was not always enough
Vc quorum ag – inducers of Vibrio cholerae quorum light production without autoinducers. V. cholerae BH1578 lux reporter, luminescence, 6 h. activation, % at 18.7 µM. 0.16% of 350,000 active. AID 588436; in the data active = activation mostly above about 9.7%, no sharp cut-off
Starred values were filed as active, the others as inactive; i = inactive; u = inconclusive; x = no result shown; + = active, no number; ! = not confirmed by another sample.

SMILES	PriA SSB inh	PrP UTR inh	PrPC surface inh	FadD28 FP inh	Vc quorum ag
COc1ccc(-c2nnc(NC(=O)CSc3ccc(F)cc3)o2)cc1	-2	x	x	x	x
O=C(CNC(=O)c1ccc(Cl)cc1)NN=C/C=C/c1ccccc1	-15	x	x	x	x
CCOc1ccc(C=NNc2ccc(S(=O)(=O)Nc3ccccc3C(=O)O)cc2[N+](=O)[O-])cc1OC	4	-14	x	u	x
COc1ccc([C@H]2CCN(C(=O)c3ccccn3)C2)cc1	1	x	x	x	x
N#Cc1nc(COc2ccc(F)cc2)oc1NCCCn1ccnc1	10	-31	-4	-3	i
COc1ccc(NC(=O)CSc2nnc(-c3ccccn3)n2N)cc1	59*	-28	-1	-4	-2
Oc1ccc(CN2CCCCC2)c2cccnc12	99*	-21	-4	-2	0
O=[N+]([O-])c1ccc(C=NNc2ccnc3cc(Cl)ccc23)o1	59*	x	x	x	x
O=C1NN(c2ccc(Br)cc2)C(=O)/C1=C\c1ccc(O)cc1O	3	-18	6	16*	-1
CSc1ccccc1C(=O)NCC1CCN(C(=O)c2ccoc2)CC1	-2	x	x	x	x
CCc1cccc(C)c1NC(=S)NCc1ccc2[nH]c(C)cc2c1	42*	4	-5	0	0
O=C(CCn1cnc2ccccc2c1=O)Nc1cc(N2CCCC2)ncn1	5	x	x	x	x
Cn1cccc1C(=O)Nc1nc(-c2ccccn2)cs1	85*	-29	7	-3	x
CCc1cccc(NC(=O)Cn2c(=O)oc3cc(S(=O)(=O)N4CCOCC4)ccc32)c1	-4	-29	-1	41*	x
COc1ccc(C(=O)Nc2ccc3[nH]ncc3c2)cc1	-15	-34	-1	-2	-1
Cc1ccc(C)c2sc(NC(=O)C3CCCN(S(C)(=O)=O)C3)nc12 (stereo unspecified)	-11	x	x	x	x
COc1ncccc1C(=O)NCc1ccccc1-c1ccsc1	-14	x	x	x	x
Cc1cccc(C)c1NC(=O)C(=O)NCCCn1ccnc1	-2	x	x	x	x
O=C(c1ccc(N2CCOCC2)nn1)N1CCN(c2ccccn2)CC1	12	x	x	x	x
C=CC(=O)Nc1cccc(Nc2nc(N[C@H]3CC[C@H](N(C)C)CC3)nc3c2ncn3C(C)C)c1	x	71*	x	3	i
NC(=O)c1cc(S(=O)(=O)NCCCc2ccccc2)cs1	49*	-14	6	-3	i
CCc1nc2ccc(C(=O)NCCCn3ccnc3)cn2c1N(C)Cc1cc2ccccc2s1	x	x	-6	9.2*	i
CCc1ccc2c(c1)C(C)(C)C1(/C=C/c3ccco3)NC(=O)CCN21 (stereo unspecified)	50*	x	x	x	x
CCc1ccc(NC(=O)Cn2c(=O)oc3cc(S(=O)(=O)N4CCOCC4)ccc32)cc1	-10	17	15	-2	0
O=[N+]([O-])c1cccc(/C=N/n2c(C3CCCCC3)n[nH]c2=S)c1	x	0	-1	18*	0
SMILES	PriA SSB inh	PrP UTR inh	PrPC surface inh	FadD28 FP inh	Vc quorum ag
CCc1nnc(NS(=O)(=O)c2ccc(NC(=O)c3ccc(Cl)cc3Cl)cc2)s1	6	x	x	x	x
COC(=O)CC1C(=O)NCCN1C(=O)c1ccc(S(=O)(=O)N2CCOCC2)cc1 (stereo unspecified)	5	-71	0	14*	1
COc1ccc(C2=NN(S(=O)(=O)c3ccc(C)cc3)C(c3cn(-c4ccccc4)nc3-c3ccccc3)C2)cc1OC (stereo unspecified)	-1	x	x	x	x
COc1cccc(CNC(=O)c2cc(-c3cc[nH]c3)n[nH]2)c1OC	-11	x	x	x	x
CC1=CC2OC3CC4OC(=O)/C=C/C=C/C(=O)OCCC(C)C(O)C(=O)OCC2(CC1O)C4(C)C31CO1 (stereo unspecified)	-6	x	x	x	x
N#Cc1nc(-c2ccc(Cl)cc2)oc1N1CCCCCC1	59*	x	x	x	x
c1coc(-c2nc(-c3ccco3)c(-c3ccco3)nc2-c2ccco2)c1	43*	-8	-11	u	i
COc1ccc(-c2nc3cc(C)ccn3c2NCc2ccc3c(c2)OCO3)cc1	54*	2	0	1	2
O=[N+]([O-])c1cc(CN2CCCC2)c2cccnc2c1O	90*	-11	x	0	0
Fc1ccc(Nc2nc(NCCCn3ccnc3)nc3nc[nH]c23)cc1	29*	x	x	x	x
CCOc1ccc(NC(=O)Cc2ccccc2)c([N+](=O)[O-])c1	43*	-20	-17	-3	i
C=CCOc1ccc(/C=C2\SC(=S)N(NS(=O)(=O)c3ccccc3)C2=O)cc1	-3	-10	-4	12*	i
CS(=O)(=O)N1N=C(c2ccccc2)CC1c1ccc2nccnc2c1 (stereo unspecified)	-7	-8	3	0	0
Cc1cccc(NC(=O)CSc2nc(=O)n(CCCN3CCOCC3)c3c2CCCC3)c1	0	-23	-1	-2	-1
O=C1c2cccc3cccc(c23)C(=O)N1CCN1CCN(S(=O)(=O)c2ccccc2[N+](=O)[O-])CC1	-1	x	x	x	x
C/C(=N\NC(=O)c1ccccc1O)c1c(O)n(C2CCCCC2)c(=O)[nH]c1=O	x	2	-3	12*	0
COc1ccc(C(=O)NCCc2c[nH]c3ccccc23)cc1S(=O)(=O)N1CCCCC1C (stereo unspecified)	16	-11	-2	62*	i
COc1ccc(OCc2ccc(-c3nc(C#N)c(N4CCC(C(N)=O)CC4)o3)o2)cc1	37*	x	x	x	x
O=C(NCCn1cnc2ccsc2c1=O)c1cc(C2CC2)on1	38*	x	x	x	x
CN(C)c1ccc(CNS(=O)(=O)c2csc(C(N)=O)c2)cc1	5	-13	4	0	0
Cc1cccc(C(=O)N[C@H](C(=O)Nc2ncc(C)s2)C(C)C)c1	-3	-18	41*	-5	0
Cc1nc2ccccc2c(=O)n1NC(=O)c1ccc(Cl)c(Cl)c1	-1	-26	10	1	328*
O=C(CSc1nccn1-c1ccc(Cl)cc1)N1CCCc2ccccc21	56*	-14	10	-2	0
O=c1c(O)c(-c2cc(O)c(O)c(O)c2)oc2cc(O)cc(O)c12	8	-24	-12	14*	i
COc1ccc(CCNC(=O)NCC#CCN2CCCC2)cc1	-8	x	x	x	x
SMILES	PriA SSB inh	PrP UTR inh	PrPC surface inh	FadD28 FP inh	Vc quorum ag
Cc1cccc(N=Nc2ccc(N(C)C)cc2)c1	55*	-6	6	0	0
CCC(C)Sc1ccc(-c2nc3ccc(C)cn3c2NCc2ccccc2)cc1OC (stereo unspecified)	29	-12	x	-1	i
O=C(/C=C\c1ccc2c(c1)OCO2)Nc1nc(-c2cccnc2)cs1	-6	x	x	x	x
Cn1c(C(=O)Nc2nc(-c3ccccn3)cs2)cc2ccccc21	93*	x	x	x	x
Cc1c(C(=O)Nc2nc(-c3ccccn3)cs2)oc2ccccc12	69*	1	x	-2	i
O=C(NCCn1ncc2c(=O)n(Cc3ccccc3F)cnc21)c1ccc(Cl)cc1	5	x	x	x	x
N#Cc1nc(-c2ccc(F)cc2)oc1N1CCCCC1	10	-6	4	0	-8
COc1ccc(-c2nsc(SCC(=O)Nc3ccccc3C(F)(F)F)n2)cc1	-13	x	x	x	x

Source: PubChem
